“And” between values parts separate entries of the source, which are not always exact repeats. Equal entries are not always repeated. Results filed as inconclusive are left out. A structure can be active in one record and inactive in another. The source made the active and inactive calls. Calls follow the shape of the dose curve; as a rule, active = well fitted cell-killing curve with a large enough effect; inconclusive = small, poorly fitted or top-dose-only effect, or effect the other way; inactive = no such curve, though single readings can be large or run the other way.
Potency is read from the fitted curve at half-maximal effect.

A short description of the assay: Viability qHTS for spleen associated tyrosine kinase inhibitor (SYKi) drug resistant MV4-11 cells (AID 1963824). Also: nearly all actives have a fitted effect of over 35% in size. To be noted: SYKi-resistant MV4-11 viability, CellTiter-Glo, 72 h; series mostly up to 45 µM. An excerpt:
Department of Medicine, Hematology/Oncology
University Hospital Frankfurt, Germany.
Trials have shown promising clinical activity of the selective SYK inhibitor entospletinib in patients with high expressing HOXA9/MEIS1 acute leukemias. As the development of resistance mechanisms is a common problem in the use of targeted drugs, we performed a chemical library screen to identify drug sensitivities in SYK inhibitor resistant AML cells. […] Glucocorticoids are potent immunosuppressants which work in part by inhibiting the transcription of cytokine genes.
Described herein is a viability screen to look for activity in the SYK inhibitor drug resistant cell line against four NCATS compound libraries (MIPE 5.0, NPC, NPACT, and Kinase) totaling 11372 compounds. Active hits were reacquired for confirmation and further secondary assay testing.
SEQUENCE No. (e.g., 1, 2, 3, etc.); […] (e.g., Cells, Incubation, Reagent, etc.); VALUE; DESCRIPTION.
1; Media; 2uL; white, solid-bottom Corning assay plate.
2; Compounds; 23nL; Echo acoustic dispenser.
3; Cell; 5uL; 500 cells per well.
4: Incubation; 72hr; 37 C, 5% CO2, 95% humidity.
5; Reagent; 3uL; CellTiter-Glo reagent (Promega).
6; Incubation; 10min; room temperature.
7; Detection; Luminescence; ViewLux plate reader (PerkinElmer).
NOTES (numbers refer to Sequence numbers above
1. Quantitative high-throughput screening (qHTS) of small molecule compounds was conducted on drug resistant SYKi MV4-11 cell line.
2. Twenty-three nanoliter of small molecule compounds were added to each assay plates using the Echo acoustic dispenser (Beckman Coulter).
3. Cells were seeded into the assay plates at a final density of 500 cells in 5uL of media per well using the Multidrop Combi dispenser.
4. Plates were covered with stainless steel gasketed lids and incubated for 72 hours at standard cell culture conditions.
5. Viability was assessed by adding 3uL of CellTiter-Glo detection reagent (Promega).
6. Plates were covered with gasket lids and incubated for 10 minutes at room temperature.
7. Luminescence was measured on a ViewLux plate reader (PerkinElmer).
For the compound `COC(=O)[C@H](CC1C=NC=N1)NCC12CC3CC(CC(C3)C1)C2` (stereo not given in full), the Potency entry is “inactive”.

Regarding `O=C(O)C1=CO[C@@H](O[C@@H]2O[C@H](CO)[C@@H](O)[C@H](O)[C@H]2O)[C@@H]2C(CO)=CC[C@H]12`, the Potency is 12.8 µM (active) and inactive.

Take `C[C@]12CC[C@@H]3c4ccc(O)cc4C[C@@H](CCCCCCCCCS(=O)CCCC(F)(F)C(F)(F)F)[C@H]3[C@@H]1CC[C@@H]2O` (stereo not given in full): the Potency result was “inactive”.

`Oc1ccc(CCNCCCCCCNCCc2ccccc2)cc1O`: the Potency was 21.1 µM (active).

For the compound `O=C(NCCCNC(=O)c1ccc[nH]c1=O)c1cc(-c2ccccc2)on1`, the Potency is 4.68 µM (active).

For `OC[C@H]1O[C@@H](OC[C@H]2O[C@@H](OCc3ccccc3)[C@H](O)[C@@H](O)[C@@H]2O)[C@H](O)[C@@H](O)[C@@H]1O`, the Potency entry is “inactive”.

`Cc1c(OCc2cccc(-c3ccc(C(=O)O)cc3)c2)cc2c(c1C)C(=O)C(C1CCCC1)C2` (stereo not given): the Potency result is “inactive”.

In the case of `CN(C)CCCOc1nn(Cc2ccccc2)c2ccccc12`, the Potency entry was “inactive and 13 µM (active)”.

As to `Nc1nc(N)c(N=O)c(OCC2CCCCC2)n1`, the Potency is 8.2 µM (active) and 8.33 µM (active).

As for `CC(C)(C)CC(C)(C)c1ccc(OCCOCC[N+](C)(C)Cc2ccccc2)cc1`, the Potency is 2.37 µM (active) and 1.46 µM (active).

Regarding `Oc1ccc(O)cc1`, the Potency was 13.3 µM (active).

For the compound `NS(=O)(=O)c1ccc(N2CCCCS2(=O)=O)cc1`, the Potency entry was “inactive”.

As for `O=c1ccn([C@@H]2O[C@H](CO)[C@@H](O)[C@H]2O)c(=O)[nH]1`, the Potency entry was “inactive”.

Turning to `COC(=O)[C@@H](N)Cc1ccc(O)c(O)c1`, the Potency result is “inactive”.

For `CC(C)(C)c1ccc(-c2nc3c(N4CCN(Cc5ccc6nccnc6c5)CC4)cccc3[nH]2)cc1`, the Potency is 8.2 µM (active).

With `N#Cc1ccc(-c2cnc3[nH]cc(NC(=O)c4cccnc4)c3c2)cc1`, the Potency is 0.92 µM (active).

As for `Cc1ccc(NS(=O)(=O)c2cc3c(cc2Cl)CCC(=O)N3)cc1Cl`, the Potency was 9.2 µM (active).

Regarding `N#Cc1ccc2c(c1)CCN(CCC1CCC(NC(=O)c3ccnc4ccccc34)CC1)C2` (stereo not given), the Potency is 10.3 µM (active).

Take `N#CC1(c2ccc(NC(=O)c3cccnc3NCc3ccncc3)cc2)CCCC1`: the Potency was 5.17 µM (active).

Turning to `O=C1OCc2cc3cccc(O[C@@H]4O[C@H](CO)[C@@H](O)[C@H](O)[C@H]4O)c3c(O)c21`, the Potency entry was “inactive”.

As to `CCOc1cc2ncc(C#N)c(Nc3ccc(F)c(Cl)c3)c2cc1NC(=O)/C=C/CN(C)C`, the Potency was 0.235 µM (active).

In the case of `O=C(Nc1ccc2[nH]nc(-c3ccncc3)c2c1)[C@@H]1CCN(CC(=O)N2CCN(c3ccc(-c4ncccn4)cc3)CC2)C1`, the Potency was 23.1 nM (active) and 468 nM (active).

Regarding `CCN(CC)CCCCNc1ncc2cc(-c3cc(OC)cc(OC)c3)c(NC(=O)NC(C)(C)C)nc2n1`, the Potency is 5.8 µM (active) and 9.34 µM (active).

Consider `C=CCc1ccc(O[C@@H]2O[C@H](CO)[C@@H](O)[C@H](O)[C@H]2O)c(O[C@@H]2O[C@H](CO)[C@@H](O)[C@H](O)[C@H]2O)c1`, for which the Potency entry was “inactive”.

For the compound `CS(=O)(=O)c1ccc(-c2nnc(/C=C/c3nnc(-c4ccc(C#N)cc4)o3)n2-c2ccccc2Cl)nc1`, the Potency is 14.8 µM (active).

As for `C[C@@H]1O[C@@H](O[C@H]2[C@@H]3C=CO[C@@H](O[C@@H]4O[C@H](CO)[C@@H](O)[C@H](O)[C@H]4O)[C@@H]3[C@@]3(CO)O[C@@H]23)[C@H](OC(=O)/C=C/c2ccccc2)[C@H](O)[C@H]1O`, the Potency result is “inactive”.

On to `C[C@]1(O)CC[C@@H]2C(C(=O)O)=CO[C@@H](O[C@@H]3O[C@H](CO)[C@@H](O)[C@H](O)[C@H]3O)[C@@H]21`, for which the Potency entry is “inactive”.

Take `CC(C)(C)C(O)/C=C/c1ccc2c(c1)OCO2` (stereo not given): the Potency result was “inactive”.

Take `CCOC(=O)N1CCC(CN(Cc2ccc(Cl)cc2)Cc2ccc([N+](=O)[O-])s2)C1` (stereo not given): the Potency is 16.4 µM (active).

For the compound `O=C1O[C@H](C(O)CO)C(=O)C1=O` (stereo not given in full), the Potency result was “inactive”.

As for `CC12CCC(=O)C=C1C(O)CC1C2C(O)CC2(C)C1CC[C@]2(O)C(=O)CO` (stereo not given in full), the viability, % of control is 90% [at 9.25 µM] (inactive).

For the compound `CC1(C)CCC2(C(=O)OC3OC(COC4OC(CO)C(O)C(O)C4O)C(O)C(O)C3O)CCC3(C)C(=CCC4C5(C)CCC(O)C(C)(C(=O)O)C5CCC43C)C2C1O` (stereo not given), the viability, % of control was 102% [at 9.25 µM] (inactive).

Regarding `Cc1ncc([N+](=O)[O-])n1CC(C)O` (stereo not given), the Potency result is “inactive”.

Take `COc1ccc2cc(OCC3(C(=O)O)CN(C(=O)c4ccc(F)cc4)C3)ccc2c1`: the Potency result is “inactive”.

In the case of `CCC1Nc2cc(Cl)c(S(N)(=O)=O)cc2S(=O)(=O)N1` (stereo not given), the Potency entry is “inactive”.

On to `CC(C)CC1(C(=O)OCc2ccc(O[C@@H]3O[C@H](CO)[C@@H](O)[C@H](O)[C@H]3O)cc2)CC(=O)OC(C(=O)O)CC(=O)OCC2OC(O1)C(OC(=O)/C=C/c1ccc(O)cc1)C(O)C2O` (stereo not given in full), for which the viability, % of control was 89.5% [at 9.25 µM] (inactive).

Turning to `COc1cc(Nc2ncc(F)c(Nc3ccc4c(n3)N(COP(=O)(O)O)C(=O)C(C)(C)O4)n2)cc(OC)c1OC`, the Potency is 130 nM (active) and 461 nM (active) and 148 nM (active).

`CC(C)C[C@@H](N)C(=O)N[C@H]1C(=O)N[C@@H](CC(N)=O)C(=O)N[C@H]2C(=O)N[C@H]3C(=O)N[C@H](C(=O)N[C@H](C(=O)O)c4cc(O)cc(O)c4-c4cc3ccc4O)[C@H](O)c3ccc(c(Cl)c3)Oc3cc2cc(c3O[C@@H]2O[C@H](CO)[C@@H](O)[C@H](O)[C@H]2O[C@H]2C[C@](C)(N)[C@H](O)[C@H](C)O2)Oc2ccc(cc2Cl)[C@H]1O`: the Potency entry is “inactive”.

`Cc1c(-c2c(-c3ccc(F)o3)sc3ncnc(O[C@@H](Cc4ccccc4OCc4ccnn4CC(F)(F)F)C(=O)O)c23)ccc(OCCN2CCN(C)CC2)c1Cl`: the Potency is 0.0132 µM (active).

In the case of `C[C@H](CCC(=O)O)[C@H]1CC[C@H]2[C@@H]3C[C@H](O)[C@@H]4C[C@H](O)CC[C@]4(C)[C@H]3CC[C@]12C`, the Potency result was “inactive”.

For the origin of these results see PubChem BioAssay (NCATS).
